The results in this text go back to PubChem BioAssay AID1529 (NMMLSC, 2009).

In all, about 290,000 compounds went through this assay and about 4,200 (1.4%) were called active. The full list was thinned out, with actives kept by preference. Values without a mark were called inactive.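 The calls were made as follows: active = binding response more than 3 SD above or below the average of its plate-row segment, actives on both sides; inconclusive = wells at one plate position flagged as instrument error; inactive = the rest.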

The test deals with Mitogen-activated protein kinase kinase kinase 3 (Homo sapiens) (UniProt Q99759). The test is described as follows: compounds raising or lowering MEK5 association with MEKK3 PB1 – biochemical, wildtype MEKK3, multiplex bead flow cytometry, Alexa488-MEK5, primary screen (AID 1529).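 Also: Alexa488 bead fluorescence after subtracting the streptavidin-only scavenger bead signal.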 The conditions noted are these: bead-based flow cytometry, Alexa488-MEK5 binding to MEKK3; at 10 µM; actives lie on both sides; 0 = blocked by unlabeled MEK5, 100 = vehicle. A general note: In flow cytometry, cells or beads pass a laser one at a time.
Chain of Mitogen-activated protein kinase kinase kinase 3 (Homo sapiens) (Q99759 whole entry, looked up): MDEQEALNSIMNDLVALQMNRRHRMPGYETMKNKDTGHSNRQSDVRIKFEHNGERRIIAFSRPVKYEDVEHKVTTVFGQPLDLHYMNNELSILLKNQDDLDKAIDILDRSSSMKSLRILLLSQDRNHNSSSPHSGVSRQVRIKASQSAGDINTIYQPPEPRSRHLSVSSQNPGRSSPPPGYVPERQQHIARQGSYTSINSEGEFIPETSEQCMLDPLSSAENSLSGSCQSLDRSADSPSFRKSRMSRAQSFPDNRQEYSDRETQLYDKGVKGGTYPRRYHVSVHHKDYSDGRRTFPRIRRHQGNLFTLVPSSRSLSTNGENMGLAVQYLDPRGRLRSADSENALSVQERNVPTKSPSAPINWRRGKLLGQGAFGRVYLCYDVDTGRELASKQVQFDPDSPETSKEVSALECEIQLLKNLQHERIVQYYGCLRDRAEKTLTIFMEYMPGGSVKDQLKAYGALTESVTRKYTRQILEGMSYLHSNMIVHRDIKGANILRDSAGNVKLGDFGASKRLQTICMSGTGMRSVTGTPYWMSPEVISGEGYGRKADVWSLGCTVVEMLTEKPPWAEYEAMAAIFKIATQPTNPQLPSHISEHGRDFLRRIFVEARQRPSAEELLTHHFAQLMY
Consider `CCC(=O)N1CCN(c2ccccc2NC(=O)COc2cccc(C)c2C)CC1`, for which the binding response (% of control) was 102%.

With `COc1cccc2sc(N(CCCN(C)C)C(=O)C(c3ccccc3)c3ccccc3)nc12`, the binding response (% of control) is 111%.

In the case of `CCOC(=O)N1CCN(C(=O)Cn2cnc3ccccc3c2=O)CC1`, the binding response (% of control) was 99%.

Consider `COc1ccc(C(=O)NCc2nnc(SCCOc3ccccc3)n2C)cc1`, for which the binding response (% of control) was 102%.

Consider `Cc1cccc(OCCC(=O)Nc2ccccc2C(N)=O)c1`, for which the binding response (% of control) is 104%.

As to `O=c1[nH]c(=S)[nH]c2[nH]c(=S)[nH]c12`, the binding response (% of control) is 48% [inhibitor] (active).

As to `C=CCSc1nnc(N2C(=O)C(O)=C(C(=O)c3ccco3)C2c2ccc(F)cc2)s1` (centres undefined), the binding response (% of control) was 101%.

Take `COc1ccc(C(=O)NC(=S)NNC(=O)c2c(-c3ccccc3)noc2C)cc1`: the binding response (% of control) was 134% (active).

As for `COC(=O)c1cc(C(=O)OC)cc(N2C(=O)CC(N3CCN(c4ccccc4)CC3)C2=O)c1` (centres undefined), the binding response (% of control) was 103%.

As for `CC(C)C(C)NC(=O)COc1ncnc2ccccc12` (centres undefined), the binding response (% of control) is 106%.

Take `CCc1nnc(NC(=O)c2sc3nc(C)cc(COC)c3c2N)s1`: the binding response (% of control) was 46% [inhibitor] (active).

In the case of `CC(NC(=O)c1cc2cc(Cl)ccc2oc1=N)c1ccccc1` (centres undefined), the binding response (% of control) was 100%.

In the case of `CCOc1ccc(C(=O)Nc2cc(OC)ccc2OC)cc1`, the binding response (% of control) was 97%.

Turning to `CCOCCCNC(=O)c1ccc(CS(=O)(=O)c2cccc(C(F)(F)F)c2)o1`, the binding response (% of control) was 101%.

With `CC(=O)c1cccc(NC(=S)N2CCN(S(C)(=O)=O)CC2)c1`, the binding response (% of control) was 102%.

In the case of `COC(=O)c1ccc(N2CCOCC2)c(NC(=O)c2ccc(Br)o2)c1`, the binding response (% of control) was 101%.

For `CN1CCN(CCNC(=O)Nc2ccccc2[N+](=O)[O-])CC1`, the binding response (% of control) was 104%.

As to `COc1ccc(S(=O)(=O)Nc2ccccc2C(=O)N2CCCC2)cc1C`, the binding response (% of control) was 104%.

On to `COc1ccc(C(=O)C[n+]2ccc(N)c(C)c2C)cc1`, for which the binding response (% of control) was 92%.

Consider `CC(C)CNS(=O)(=O)c1ccc(CCC(=O)NCc2ccc(Cl)cc2)cc1`, for which the binding response (% of control) was 96%.

In the case of `Cn1c(SCc2nc3ccccc3s2)nnc1-c1ccc2c(c1)OCO2`, the binding response (% of control) is 19% [inhibitor] (active).

Turning to `CCOCCCN(C)C1CCN(C(=O)c2oc3ccccc3c2NC(=O)COc2cccc(C)c2)CC1`, the binding response (% of control) is 105%.

Consider `COc1cccc(NC(=S)NCc2ccccn2)c1`, for which the binding response (% of control) was 143% (active).

Regarding `CN(C)CCCN(C(=O)COc1ccccc1)c1nc2c(Cl)cccc2s1`, the binding response (% of control) is 35% [inhibitor] (active).

In the case of `O=C(NCc1ccccc1)C1=C[C@@H](c2ccccc2)C[C@@H](OCCCCO)O1`, the binding response (% of control) is 101%.

With `COC(=O)CCNC(=O)c1ccc2[nH]c(C)c(C)c2c1`, the binding response (% of control) is 102%.

In the case of `COc1ccccc1CC(=O)Nc1ccc(F)cc1F`, the binding response (% of control) is 106%.

As to `COc1ccc(C(CNC(=O)COc2ccccc2OC)N2CCCCC2)cc1` (centres undefined), the binding response (% of control) is 100%.

As for `CSCC[C@H](NC(=O)CCCn1nnc2ccccc2c1=O)C(=O)O`, the binding response (% of control) was 137% (active).

Take `COc1ccccc1N(CC(=O)N/N=C(\C)c1ccccc1O)S(=O)(=O)c1ccc(C)cc1`: the binding response (% of control) was 102%.

On to `O=C(NC1CCCCCC1)c1cccnc1Sc1ccc(Cl)cc1`, for which the binding response (% of control) is 91%.

For `COC(=O)C(C)NC(=O)COc1ccc2ccccc2c1` (centres undefined), the binding response (% of control) was 98%.

In the case of `CC(C)Nc1nnc(SCC(=O)/C=C2\N(C)c3ccccc3C2(C)C)s1`, the binding response (% of control) is 101%.

In the case of `O=C(CSc1nccc(=O)[nH]1)Nc1ccc(N2CCOCC2)c(Cl)c1`, the binding response (% of control) is 99%.

For `Cc1cc(=O)oc2cc(OC(C)C(=O)NCCc3ccc(S(N)(=O)=O)cc3)ccc12` (centres undefined), the binding response (% of control) was 100%.

For `O=C1Nc2ccc(Br)cc2/C1=N/N=C/C1=C(N2CCOCC2)C(=C\c2ccccc2)/CC1`, the binding response (% of control) is 45% [inhibitor] (active).

With `O=C(O)C(c1ccccc1)N1C(=O)/C(=C\c2ccc(-c3cccc(Cl)c3)o2)SC1=S` (centres undefined), the binding response (% of control) was 96%.

Turning to `O=C(NCc1ccccn1)c1c(O)c2c([nH]c1=O)CCCC2`, the binding response (% of control) is 107%.

For `c1ccc(-n2nnnc2-c2cccnc2)cc1`, the binding response (% of control) is 108%.

In the case of `O=C(CSc1nc(-c2ccccc2)cs1)Nc1cccc([N+](=O)[O-])c1`, the binding response (% of control) was 103%.

On to `CSCCC(Nc1ccc(S(=O)(=O)N2CCOCC2)cc1[N+](=O)[O-])C(=O)OCC(=O)N(C(C)C)C(C)C` (centres undefined), for which the binding response (% of control) was 98%.

Take `COc1cccc(NC(=O)[C@H](Cc2c[nH]c3ccccc23)NC(=O)[C@@H]2Cc3ccccc3CN2)c1`: the binding response (% of control) is 101%.

In the case of `O=C(N/N=C/c1cccc([N+](=O)[O-])c1)c1ccncc1`, the binding response (% of control) is 107%.

Consider `CC1(C)Cc2cccc(OCC(=O)N3CCN(c4ccc([N+](=O)[O-])cc4)CC3)c2O1`, for which the binding response (% of control) is 59% [inhibitor] (active).

For the compound `O=C(Nc1c2c(nn1-c1cccc(Cl)c1)CS(=O)(=O)C2)c1cccs1`, the binding response (% of control) is 82%.

`C#CCNC(=O)[C@H](Cc1ccc(C(=O)c2ccccc2)cc1)NC(=O)OC(C)(C)C`: the binding response (% of control) is 101%.

Regarding `Cc1ccc(CN(CC(=O)NC2CCCCC2)C(=O)c2csnn2)cc1`, the binding response (% of control) is 103%.

For `CCOC(=O)CSc1nnc(CNc2nc(-c3ccccc3)cs2)n1C`, the binding response (% of control) is 92%.

On to `Cc1nc(SCC(=O)NC2CCCC2)[nH]c(=O)c1C`, for which the binding response (% of control) is 101%.

Turning to `COCCNC(=O)c1ccccc1NS(=O)(=O)c1ccc(C)c([N+](=O)[O-])c1`, the binding response (% of control) is 101%.

For the compound `O=C(O)C1=NN(c2c(F)c(F)cc(F)c2F)C(=O)CC1`, the binding response (% of control) is 95%.

For `O=C(O)/C=C\C(=O)Nc1ccc(OCc2ccccc2)cc1`, the binding response (% of control) was 130% (active).

Regarding `CC1CN(C(=S)Nc2cccc(F)c2)CC(C)O1` (centres undefined), the binding response (% of control) was 105%.

As for `CC(=O)Nc1ccc(NC(=S)NC(=O)c2ccc([N+](=O)[O-])c(C)c2)cc1`, the binding response (% of control) was 97%.

As for `CCC1Oc2ccccc2N(CC(=O)NCCCN2CCN(CC)CC2)C1=O` (centres undefined), the binding response (% of control) was 105%.

Consider `CC(=O)Nc1ccc(S(=O)(=O)N(C)c2nc3ccccc3nc2Cl)cc1`, for which the binding response (% of control) was 103%.

Consider `COC(=O)C1(C)NC(c2ccccc2OC)C2C(=O)N(c3ccccc3)C(=O)C21` (centres undefined), for which the binding response (% of control) is 104%.

On to `CS(=O)(=O)Nc1cccc(C2=NN(S(=O)(=O)c3ccccc3)C(c3cccs3)C2)c1` (centres undefined), for which the binding response (% of control) is 95%.

For `O=C(Nc1ccccc1)/C(=C/c1ccc([N+](=O)[O-])cc1)NC(=O)c1ccccc1`, the binding response (% of control) was 111%.

Consider `Cn1c(=O)c2sccc2n(Cc2ccc(Br)cc2)c1=O`, for which the binding response (% of control) was 101%.

Take `CCc1nnc(NC(=O)c2c(O)c3c([nH]c2=O)CCCC3)s1`: the binding response (% of control) is 105%.

In the case of `CCOC(=O)CNC(=O)CSc1ncccc1-c1nc2ccccc2[nH]1`, the binding response (% of control) is 108%.

For the compound `Cc1nn(-c2ccccc2)c(NC(=O)c2cccs2)c(-c2ccc(Cl)cc2)c1=O`, the binding response (% of control) was 162% (active).

With `COc1ccc(C(=O)CSc2nnc(COc3ccccc3)n2Cc2ccco2)cc1`, the binding response (% of control) was 102%.

With `COC(=O)Cn1cnc2scc(-c3ccc(C)c(C)c3)c2c1=O`, the binding response (% of control) is 105%.

For the compound `CCc1ccc(N(CC(=O)Nc2sc3c(c2C(=O)OC)CCCC3)S(C)(=O)=O)cc1`, the binding response (% of control) is 92%.

In the case of `O=C(CCc1nnc2ccc(NCCCN3CCCC3=O)nn12)NCc1ccccc1Cl`, the binding response (% of control) is 101%.

On to `CC(=O)Nc1ccc(S(=O)(=O)N2CCC(C(=O)NC3CC3)CC2)cc1`, for which the binding response (% of control) is 104%.

Consider `COc1ccccc1N1CCN(c2nc(C)cc(=O)[nH]2)CC1`, for which the binding response (% of control) is 104%.

As to `C#CC(C)(C)NC(=O)CSc1nc2c(c(=O)n(C)c(=O)n2C)n1CCCC`, the binding response (% of control) is 108%.

In the case of `CN(CCc1ccccn1)C(=O)c1ccc(OC2CCN(CCc3ccccc3)CC2)cc1`, the binding response (% of control) was 98%.

Turning to `c1ccc(-c2cc(N3CCCCC3)c3ccccc3n2)cc1`, the binding response (% of control) is 100%.

Regarding `COc1ccc(C(=O)NC(=S)N2CCCCC2c2cccnc2)cc1OC` (centres undefined), the binding response (% of control) is 98%.

Take `COC(=O)c1ccc(NC(=O)CSc2nnc(CNc3ccc(OC)cc3)n2C)cc1`: the binding response (% of control) was 106%.

Consider `Cc1ccc2nc(Nc3ncc4c(n3)CC(C)(C)CC4=O)nc(C)c2c1`, for which the binding response (% of control) is 102%.

Consider `CCOC(=O)Cn1c(O)c(N=NC(=O)CNC(=O)Cc2ccccc2)c2ccccc21`, for which the binding response (% of control) was 99%.

`Nc1ccccc1Sc1ccc(C(F)(F)F)cc1[N+](=O)[O-]`: the binding response (% of control) was 107%.

Take `COc1cccc(OCC(=O)Nc2ccccc2C(N)=O)c1`: the binding response (% of control) was 110%.

Consider `Cc1[nH]c2ccc(C(=O)N3CCN(C)CC3)cc2c1C`, for which the binding response (% of control) is 99%.

With `O=C(OCc1cc(Cl)ccc1OC(F)F)c1cccnc1`, the binding response (% of control) was 146% (active).

On to `CCOC(=O)/C(C#N)=C/c1ccc(OCC(=O)Nc2ccccc2)c(OC)c1`, for which the binding response (% of control) is 27% [inhibitor] (active).

Consider `CCCCC1(C(=O)OCC)NC(c2ccc(O)cc2)C2C(=O)N(c3ccccc3)C(=O)C21` (centres undefined), for which the binding response (% of control) was 104%.

On to `O=S(=O)(c1ccccc1)N1CN(Cc2ccc(F)cc2)c2nc3ccccc3nc21`, for which the binding response (% of control) was 85%.

On to `O=c1c(/C=N/O)coc2ccc(Cl)cc12`, for which the binding response (% of control) was 48% [inhibitor] (active).

In the case of `CCOC(=O)CNC(=O)CSc1nc2cccnc2n1CC`, the binding response (% of control) is 127% (active).

Regarding `C=CC1=C(C(=O)O)N2C(=O)[C@@H](NC(=O)/C(=N/OCC(=O)O)c3csc(N)n3)[C@H]2SC1`, the binding response (% of control) is 97%.

Take `COc1cccc(CC2(CO)CCCN(Cc3ccc(OC(F)F)cc3)C2)c1` (centres undefined): the binding response (% of control) is 109%.

As to `Cc1cc(C)nc(-n2ncc3c2CC(c2ccc(C(C)C)cc2)CC3=O)n1` (centres undefined), the binding response (% of control) was 148% (active).

Take `O=C(Cc1ccccc1)Nc1cccc(NC(=O)c2ccccc2)c1`: the binding response (% of control) is 98%.

For the compound `Cc1cccc(NC(=O)CN2C(=O)c3ccccc3C2=O)c1C`, the binding response (% of control) was 110%.

`COCC(C)NC(=O)COc1nncc2ccccc12` (centres undefined): the binding response (% of control) was 39% [inhibitor] (active).

Regarding `CCOC(=O)c1ccc(CS(=O)c2ccc(Cl)cc2)o1` (centres undefined), the binding response (% of control) is 100%.

For the compound `COc1ccc(CC(=O)Nc2ccc(C(=O)NC(C)(C)C)cc2)cc1`, the binding response (% of control) is 97%.

Regarding `Cc1[nH]n(-c2ccccc2)c(=O)c1/C=N/NC(=O)c1ccoc1C`, the binding response (% of control) is 108%.
